# From PubChem BioAssay AID602449 (Sanford-Burnham Center for Chemical Genomics, 2012)
# Screen size: about 360,000 compounds; about 5,000 (1.4%) were called active. What follows is part of a selection rich in actives, with near analogues and random picks from the rest. Unmarked numbers belong to inactive results.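 Rule for the calls: active = inhibition of 50% or more, scaled per plate between neutral and stimulator controls; inactive = the rest.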
# Assay: mitochondrial permeability transition pore inhibitors, primary screen, biochemical, isolated mouse mitochondria, absorbance (AID 602449);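 note: 0% = DMSO wells given calcium and 100% = 1 mM EGTA wells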
# Conditions: Ca2+ swelling absorbance, 30 min, at 10 µM, hits give high values
row,SMILES,inhibition
1,CC1=C(C(=O)N2CCOCC2)CC(CC(=O)NCCN2CCOCC2)C(=O)N1CCC1=CCCCC1 (stereo unspecified),5.2%
2,COC(=O)c1ccccc1Sc1c(/C=N/OCc2ccc(Cl)cc2)c(C(F)(F)F)nn1C,2.3%
3,CN(NS(=O)(=O)c1cccs1)c1ncc(C(F)(F)F)cc1Cl,2.5%
4,COC(=O)[C@@]12C[C@@H](CC(=O)NCCCCc3ccccc3)C(=O)N(Cc3ccccc3)C1=CCC(C)(C)C2,-0.7%
5,O=C(Nc1ccccc1Cc1ccccc1)c1ccc2c(c1)SC1=NS(=O)(=O)CCN12,1.9%
6,O=[N+]([O-])c1cc(Br)c(O)c(/C=N/Nc2nc3ccccc3s2)c1,82.3% (active)
7,S=C(NCCCc1ccccc1)Nc1ccc(Br)cc1,85.9% (active)
8,CN1CCC(N(C)C(=O)c2ccc(Cl)c(S(=O)(=O)Nc3ccc(Cl)cc3)c2)CC1,-0.7%
9,Cc1nc(SCC(=O)c2ccccc2)c([N+](=O)[O-])[nH]1,3.9%
10,CCCS(=O)(=O)N1CCCC(C(=O)NCCN2CCCCC2C)C1 (stereo unspecified),-1.3%
11,Cc1cccc(NC(=S)Nc2ccc(Br)cc2)c1,96.8% (active)
12,C/C(=N\NC(=O)c1ccc(C)cc1)C1C(=O)c2ccccc2C1=O,57.8% (active)
13,Cc1ccc(C2CCN(C(=S)Nc3cccc(Cl)c3)C2)cc1 (stereo unspecified),14.6%
14,CNC(=O)Nc1cc(C(C)(C)C)no1,-2.3%
15,CC1(C)S[C@@H]2[C@H](NC(=O)COc3ccccc3)C(=O)N2C1C(=O)OCc1ccccc1 (stereo partly specified),2.2%
16,O=C(Cc1ccc(Cl)c(Cl)c1)Nc1ccc(SC(F)F)cc1,82% (active)
17,Cc1ccc(NC(=O)CCNC(=O)c2ccc([N+](=O)[O-])cc2)cc1S(=O)(=O)N1CCOCC1,-1.6%
18,O=C(NCCNc1ccc([N+](=O)[O-])cc1)c1cccc2c(Br)cccc12,77.6% (active)
19,Cc1ccc(C)c(NC(=O)COC(=O)c2nn(C)c(=O)c3ccccc23)c1,1.4%
20,COc1ccc(CC(=O)Nc2nc(-c3ccc(F)c(F)c3)cs2)cc1OC,108% (active)
21,COc1ccc(NC(=O)CN(C)S(=O)(=O)c2ccccc2)cc1OC,-0.5%
22,COc1ccc(N(CC(=O)N2CCOCC2)S(=O)(=O)c2ccccc2)cc1Cl,1.3%
23,CC(=O)Nc1ccc(CC#N)cc1,2.1%

row,SMILES,inhibition
1,Cc1ccc(NC(=S)NC(NC(=O)Cc2cccc3ccccc23)C(Cl)(Cl)Cl)cc1 (stereo unspecified),55.5% (active)
2,CSCCC(NC(=O)c1ccc(=O)n(C)n1)c1nc2ccccc2[nH]1 (stereo unspecified),-0.7%
3,CCN1C[C@@H]2[C@@H]3C(=O)N(C)C(=O)[C@@H]3[C@](C)(C1=O)N2C(=O)c1ccccc1,-0.4%
4,CCOC(=O)c1c(NC(=O)CNC2CCCc3ccccc32)sc(C(N)=O)c1C (stereo unspecified),0.8%
5,Cc1ccc(-c2nc(C)sc2CC(=O)OCC(=O)Nc2c(F)cccc2F)cc1,0.8%
6,COc1cc(CNCc2cccs2)cc(Br)c1OC,-0.5%
7,COc1cc(NS(=O)(=O)c2ccc(NC(C)=O)cc2)cc(OC)c1,54% (active)
8,Cc1nc(-c2nnc(SCC(=O)Nc3cc(C(F)(F)F)cc(C(F)(F)F)c3)n2C)cs1,4.6%
9,CN/C(=C\[N+](=O)[O-])NCCSCc1csc(CN(C)C)n1,-1.8%
10,CC[C@H]1OC(=O)[C@H](C)[C@@H](O[C@H]2C[C@@](C)(OC)[C@@H](O)[C@H](C)O2)[C@H](C)[C@@H](O[C@@H]2O[C@H](C)C[C@H](N(C)C)[C@H]2O)[C@](C)(O)C[C@@H](C)[C@@H]2N[C@@H](COCCOC)O[C@H]([C@H]2C)[C@]1(C)O,-2.3%
11,CCCCc1nc(NCc2ccccc2)c(C#N)c2c1CCCC2,5.4%
12,Cc1cc(C)cc(OCC(=O)Nc2nc3ccc([N+](=O)[O-])cc3s2)c1,50.4% (active)
13,CCc1cccc(CC)c1NC(=O)COc1ccccc1C(=O)c1cc(C#N)c(=O)n(C2CCCCC2)c1,1%
14,CC(=O)Nc1nc2c(s1)C(=O)NCC(C)(C)C2,0%
15,CC(=O)Nc1ccc(C(=O)OCC(=O)Nc2ccc([N+](=O)[O-])cc2C(F)(F)F)cc1,36.6%
16,CCCCC(=O)NCc1ccc(F)cc1,0.7%
17,CCOC(=O)c1sc2nc(C)nc(SCC(N)=O)c2c1C,0.2%
18,COCc1nnc(NC(=O)CS(=O)(=O)Cc2ccccc2)s1,0.4%
19,CCn1c(=O)n(CC)c2cc(N3CCCC3)c(NC(=O)c3ccccc3Br)cc21,0.5%
20,CCOC(=O)/C(N=Nc1cc(C(=O)O)cc(C(=O)O)c1)=C(\O)CCl,-2.4%
21,O=C(CN1CCOCC1)N1CCCc2c1c(=O)oc1ccc(OCc3ccccc3)cc21,5.1%
22,Cc1ccc(NC(=O)CN(C)CC(=O)Nc2cccc(F)c2)cc1[N+](=O)[O-],97.2% (active)
23,Cc1ccc(CS(=O)(=O)CCC(=O)NC2CC2)cc1,-1.1%

row,SMILES,inhibition
1,COc1cc(C(=O)NCc2cc3cc(Cl)ccc3n2C)cc(OC)c1OC,0.7%
2,O=C(O)CCCC(=O)Nc1ccc(Oc2cccc(C(F)(F)F)c2)nc1,0.9%
3,C=C(C)Cn1c(N2CCN(CC)CC2)nc2c1c(=O)[nH]c(=O)n2C,-0.4%
4,Cc1ccc(NC(=O)Nc2nnc(-c3ccncc3)s2)cc1,77.2% (active)
5,Cc1ccc(C(CNC(=O)Nc2ccccc2)N2CCN(C)CC2)cc1 (stereo unspecified),2%
6,Cc1ccccc1OCCOc1ccc([N+](=O)[O-])cc1/C=N/n1cnnc1,3.3%
7,Cc1ccc(C)c(OCCC(=O)OCC(=O)N2CCN(c3ccccc3)CC2)c1,-0.6%
8,O=C(CNC1CCCCC1)NCC1(c2ccccc2)CCCC1,-0.9%
9,O=C(/C=C/c1ccc(Cl)cc1)Nc1ccc(S(=O)(=O)Nc2ncccn2)cc1,-0.3%
10,CN(C)C(CNC(=O)CCCOc1ccccc1)c1ccco1 (stereo unspecified),1%
11,CCOc1ccc(NC(=O)c2ccc(NC(=O)COC(=O)c3ccc(NC(=O)CC#N)cc3)cc2)cc1,0.5%
12,CC(=O)Nc1cc(-c2ccc(N3CCN(C)CC3)cc2)cn2c(-c3cccc(C(=O)N(C)C)c3)cnc12,0.5%
13,CN(N)c1nc(N2CCCC2)nc(N2CCCC2)n1,1.8%
14,COc1cc(C2C(N3C(=O)c4ccccc4C3=O)C(=O)N2c2ccc(C)c(C)c2)cc(OC)c1OC (stereo unspecified),3%
15,CN[C@H](C(=O)NC[C@H]1O[C@@H](n2cnc3c(N)ncnc32)[C@H](O)[C@@H]1O)[C@@H](C)OCc1ccccc1,-0.1%
16,CCCCn1c(N)c(N(CC(C)C)C(=O)c2ccc(Br)o2)c(=O)[nH]c1=O,-1.5%
17,O=C1c2ccccc2C(=O)C1C(=O)C1CC1,-0.9%
18,COc1ccc(C)cc1-n1nnnc1SCC(=O)c1cc(C)n(Cc2ccco2)c1C,-2.3%
19,CC(C)N(Cc1ccccc1)C(=S)Nc1ccc(OC(F)F)cc1,5.8%
20,COC(=O)Cc1ccc(OCC(=O)Nc2ccc(OC(F)(F)F)cc2)cc1,0.1%
21,COC(=O)c1ccc(CNC(=O)C2CCC(=O)N(Cc3cccc(F)c3)C2)cc1 (stereo unspecified),-0.2%
22,CC(C)NS(=O)(=O)c1ccc(NC(=O)c2cccnc2)cc1,-1.5%
23,O=C(Nc1ccccc1F)C1C2C=CC3(O2)C1C(=O)N(c1cccnc1)C3C(=O)NC1CCCCC1 (stereo unspecified),1.6%

row,SMILES,inhibition
1,Nc1nc(CSc2nnnn2-c2ccccc2)nc(Nc2ccccc2)n1,0%
2,COc1ccccc1C1C(C#N)=C(N)Oc2c1c(-c1ccccc1)nn2-c1ccccc1 (stereo unspecified),43.7%
3,CN(CC(=O)Nc1ccccc1[N+](=O)[O-])Cc1ccc(Br)cc1,1.1%
4,O=C(NNc1ccccc1Cl)C(O)(c1cccc(C(F)(F)F)c1)c1cccc(C(F)(F)F)c1,90% (active)
5,O=C(Nc1cccc(S(=O)(=O)NC2=NCCC2)c1)c1ccc(F)cc1F,-0.6%
6,CCCOc1ccc(Cc2c(O)nc(SC)[nH]c2=O)cc1C,0.9%
7,O=C1c2ccccc2S(=O)(=O)N1Cc1c(F)cccc1Cl,-0.3%
8,COc1cccc(NC(=O)CSc2nnc(-c3cccnc3)o2)c1,-1.2%
9,O=[N+]([O-])c1ccc(Sc2n[nH]c(-c3ccco3)n2)nc1,-1.5%
10,CCCCC(=O)NNC(=S)NC(=O)C(c1ccccc1)c1ccccc1,69.1% (active)
11,O=C(C1CCC1)N1CCc2cc(S(=O)(=O)NCc3cccnc3)ccc21,-1.1%
12,Cc1ccc(C)c(N2CCN(C(=O)Cn3ncn4cccc4c3=O)CC2)c1,0.1%
13,CCC1CCCCN1C(=S)NC(=O)c1ccco1 (stereo unspecified),-3.3%
14,CC(=O)c1c(C)oc2ccc(NS(=O)(=O)c3ccc(C(=O)O)cc3)cc12,0.1%
15,N#CCCN(C(=S)Nc1ccc(Cl)c(Cl)c1)C1CCCCC1,64.3% (active)
16,NC1=NC(=O)C(Cc2cccc(Cl)c2Cl)S1 (stereo unspecified),1.7%
17,O=C(NCCOc1ccccc1F)Nc1ccc(Br)cc1,87.9% (active)
18,O=S(=O)(CCc1nc2ccccc2o1)c1ccc(Cl)cc1,-1.2%
19,COc1ccc(CNc2nccs2)cc1,0.7%
20,CC(=O)c1c(C)[nH]c(C(=O)Nc2cc(S(=O)(=O)N(C)C)ccc2C)c1C,-1.8%
21,COc1ccc2oc(-c3cccc(NC(=O)CSc4ccc(Cl)cc4)c3)nc2c1,86.6% (active)
22,CCNCCC(=O)N1c2ccccc2Sc2ccc(NC(=O)OCC)cc21,75.6% (active)
